Measured values reported in PubChem BioAssay AID504757 (Sanford-Burnham Center for Chemical Genomics, 2011).
The list shows a part of the results. The source made the active and inactive calls. Cut-off read from the data, not from the text of the source: active = inhibition above about 39%; inactive = the rest.

target: Cysteine protease ATG4B (Homo sapiens) (UniProt Q9Y4P1); assay: re-tested blockers of ATG4B cleavage activity – biochemical, fluorescence, single concentration, confirmation (AID 504757); conditions: ATG4B protease fluorescent substrate cleavage assay; at 8.33 µM; hits give high values
Sequence (Q9Y4P1 whole entry, looked up): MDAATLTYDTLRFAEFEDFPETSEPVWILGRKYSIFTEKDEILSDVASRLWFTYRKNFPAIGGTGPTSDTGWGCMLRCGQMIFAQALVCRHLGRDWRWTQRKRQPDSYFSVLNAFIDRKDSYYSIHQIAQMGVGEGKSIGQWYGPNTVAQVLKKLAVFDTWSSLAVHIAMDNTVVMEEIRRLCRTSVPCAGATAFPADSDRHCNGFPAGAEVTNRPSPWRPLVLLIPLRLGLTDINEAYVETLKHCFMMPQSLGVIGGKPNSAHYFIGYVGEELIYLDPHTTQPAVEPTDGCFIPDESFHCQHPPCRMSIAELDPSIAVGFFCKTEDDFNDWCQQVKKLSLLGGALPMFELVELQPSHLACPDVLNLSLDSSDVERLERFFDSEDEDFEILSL

Structure (SMILES)	inhibition
Cc1ccc(-c2cc(C(=O)N3CCc4ccccc4C3)no2)cc1	66.7% (active)
NC(=O)c1sc2nc3c(c(-c4ccccc4)c2c1N)CCC3	57.5% (active)
Cc1ccc(CSc2nc(-c3ccccc3)c(C#N)c(=O)[nH]2)cc1	54.3% (active)
Cc1ccc(N=C2NC(=O)/C(=C/C=C/c3ccco3)S2)cc1C	66.8% (active)
CC(=O)Nc1ccc(C(=O)Nc2nc(-c3cc(C)n(Cc4ccccc4)c3C)cs2)cc1	62.7% (active)
CCCC1=Nc2cc(C(=O)NCc3ccco3)ccc2Sc2ccccc21	54.3% (active)
O=C(O)CCn1cc(/C=C/C(=O)c2ccc(Cl)cc2)c(-c2cccc(Br)c2)n1	56.8% (active)
CCOC(=O)c1c(-c2ccccc2)oc2cc(Br)c(O)c(C=O)c12	79% (active)
COc1ccc(/C=C2/SC(=O)N(CCCCCC(=O)Nc3ccccc3C(=O)O)C2=S)cc1	56.7% (active)
CN(C)Cc1ccc(F)cc1Sc1cc(Cl)ccc1Cl	67.4% (active)
Clc1ccccc1CSc1nnc(-c2ccco2)c(-c2ccco2)n1	64.1% (active)
CCCOc1ccc2c3c(c(=O)oc2c1OCCC)CCC3	60.3% (active)
OC(CNCc1ccc(Cl)c(Cl)c1)c1ccccc1 (stereo unspecified)	73.9% (active)
O=C1Nc2cc(Cl)c(Cl)cc2N(O)N1c1cc(Cl)cc(Cl)c1	64.3% (active)
COc1ccc(/C=C2\CCc3ccccc3C2=O)c(OC)c1OC	90.7% (active)
Cc1ccc(-n2c(SCC(=O)N/N=C/C=C/c3ccccc3[N+](=O)[O-])nc3ccccc3c2=O)cc1	46.6% (active)
COC(=O)N/N=C/c1cn(CCCOc2ccc(C)cc2)c2ccccc12	64.9% (active)
CCOC(=O)C(C)Sc1nc2ccccc2c(=O)n1CC1CCCCC1 (stereo unspecified)	54.5% (active)
CCc1ccc2c(c1)C(c1ccc([N+](=O)[O-])cc1)=NNC(c1ccccc1)=N2	51.2% (active)
FC(F)(F)Oc1ccc(NC(=S)NCc2ccccc2)cc1	71.7% (active)
O=C(O)C(c1ccccc1)N1C(=O)/C(=C\c2ccc(-c3cccc(Cl)c3)o2)SC1=S (stereo unspecified)	38.8% (active)
